Consider 94 molecules from ChEMBL document CHEMBL3988442, “University of Dundee, Small-Polar-MMV Screening Library” (2021).

About 1,200 (3.2%) of roughly 38,000 compounds showed an effect of 50% or more. The median lay at about -58%. The entries come from a sample that favours strong results as a whole.

For the assay, the system named is Plasmodium falciparum. Briefly: Calibr Malaria Delayed Death Assay SOP. The format is functional, organism-based. Details: scale not given: in the data most compounds retested in dose-response had high values. The following applies: concentration 4.99e-06 (unit not given; other assays of the set use mol/L).
In the case of `Cc1nc(N2CCCC2)nc2c1CCN(C(=O)NC(C)C)CC2`, the “Percent Effect” value was 3.788%. Consider `OC(CNC1CCSCC1)c1cccc(OCc2ccccc2)c1` (centres undefined), for which the “Percent Effect” value is recorded as 73.71%. As for `O=c1[nH]nc2c(S(=O)(=O)N3CCCCC3)cccn12`, the “Percent Effect” value amounted to -53.1%.

For the molecule `Oc1cccc(C2CN(c3nnc(C4CC4)s3)CCO2)c1` (centres undefined), the “Percent Effect” value was -92.75%.

Consider `CN1CCn2c(-c3cnn(C)c3)cnc2C12CCN(CC1CC1)CC2.O=C(O)C(F)(F)F.O=C(O)C(F)(F)F.O=C(O)C(F)(F)F`, for which the “Percent Effect” value is recorded as -83.71%. In the case of `c1ccc(-n2cnnc2CCCN2CCOCC2)cc1` it was -26.23%; in that of `CCCC(C)NCc1cccnc1N1CCN(c2ccccn2)CC1` (centres undefined), 51.12%.

On to `O=C(O)C(F)(F)F.O=C(O)C(F)(F)F.c1cncc(OC[C@]23COC[C@H]2CN(Cc2nccs2)C3)c1`, for which the “Percent Effect” value is -94%. In the case of `Cc1cc2nc(C(C)C)cc(N3CCN(S(N)(=O)=O)CC3)n2n1` it was -79.73%. Take `CC(C)NC(=O)[C@H](C)NC(=O)N1CCN(c2ccc(Cl)cc2)CC1`: the “Percent Effect” value is given as -40.36%. The figure for `CC(C)(C)C(=O)NCCNCc1ccc(Cl)c2cccnc12` is 76.99%. In the case of `COCC1COCCC12CCN(Cc1cccs1)CC2.O=C(O)C(F)(F)F` (centres undefined) it was -9.919%; in that of `CC(C)CCN1CCN(CC(=O)Nc2ccc3nsnc3c2)CC1`, -73.84%.

On to `CC(OCC1CC1)C(=O)NCCC(=O)Nc1ccccn1` (centres undefined), for which the “Percent Effect” value is -13.51%. In the case of `CCCn1ncc(CN2C[C@@H]3CCCN3C[C@@H]2Cc2ccccc2)c1C`, the “Percent Effect” value was found to be 62.1%. The figure for `Cc1nn(C)c(N2CCOCC2)c1CNC(C)c1ccccn1` (centres undefined) is -39.11%; for `Cc1nnc(N2CC[C@@H](OCC3CC3)[C@@H](Cc3ccccc3)C2)s1.O=C(O)C(F)(F)F` it is 84.3%; for `COc1ccc(Oc2cccc(C#N)n2)cc1CN1CCCC1` it is -26.21%. In the case of `COc1cccc(CN(C)Cc2ccccc2C#N)c1OC` it was -10.45%; in that of `CSCCC(Nc1nc(C)cc(C)n1)C(=O)NC(C)(C)CO` (centres undefined), -11.3%. As for `CCOc1ncccc1C(=O)N1CCCC1Cn1cc(C)cn1` (centres undefined), the “Percent Effect” value is reported as -83.81%. The figure for `Cc1nc(CN2CCN(CCCc3ccccc3)CC2)no1` is -34.84%. In the case of `CCc1c(C)n(CCC#N)c2nc3ccccc3n2c1=O` it was -59.08%; in that of `Fc1ccc(CNC2CCN(CCc3ccncc3)CC2)cc1F`, 89.24%; in that of `c1cnn(CC2CCCN2Cc2noc(C3CC3)n2)c1` (centres undefined), -115.2%. The figure for `Cc1ccc(OCCC(=O)N2CCOCC2c2ncon2)cc1C` (centres undefined) is -113.3%; for `CC(C)CN1C(=O)C2(CCN(Cc3ccoc3)C2)c2ccccc21.O=C(O)C(F)(F)F` (centres undefined) it is -29.95%.

As for `Cc1nc[nH]c1CN1CCN(C(=O)C2CC2)[C@H]2CS(=O)(=O)C[C@H]21`, the “Percent Effect” value is on record as -108.2%. In the case of `O=C(c1cccc(Cl)c1Cl)N1CCN(CC(O)Cn2cccn2)CC1` (centres undefined) it was -16.31%. In the case of `NC(=O)C1CCCN1Cc1nccn1CC(F)(F)F` (centres undefined) it was -38.81%.

Consider `OC(CN1CCOCC1)c1cc(Cl)ccc1Cl` (centres undefined), for which the “Percent Effect” value came out at -41.91%. For `CC(C)c1ccc(CN2C(=O)C3(CCNCC3)Nc3ccccc32)cc1`, the “Percent Effect” value was found to be 81.43%. The figure for `Cc1ccc(S(=O)(=O)N2CCCCC(N3CCN(C)CC3)C2)cc1F` (centres undefined) is 37.26%. In the case of `N#Cc1ccccc1CN1CCCC(c2nccn2CC2CC2)C1` (centres undefined) it was 10.64%; in that of `CC(C)c1nccn1C1CCCN(C(=O)c2nccnc2N)C1` (centres undefined), -27.69%; in that of `Cc1cnn(C2CCCN(C(=O)c3ccc(-n4ccnc4)cc3)C2)c1` (centres undefined), -131.1%. In the case of `Cc1ccc(-c2n[nH]cc2CNCC2CCN(CC(C)O)CC2)cc1` (centres undefined) it was -46.8%; in that of `NC(=O)C1Cn2ccnc2C2(CCN(C(=O)c3ccncc3)CC2)O1` (centres undefined), -59.21%; in that of `CCCN(C(=O)c1cccnc1)c1nc2c(s1)CCc1c-2cnn1C`, 81.54%.

In the case of `O=S(=O)(CCN1CCCC1Cn1cccn1)c1ccccc1` (centres undefined), the “Percent Effect” value is -24.99%. The figure for `CS(=O)(=O)NC[C@H]1Cn2c(-c3ccc(Cl)cc3)cnc2CO1` is 56.68%; for `O=C(NCc1cnn2cccnc12)c1cccc(CC2CCNCC2)c1` it is 65.91%. In the case of `Oc1ccc2oc3c(c2c1CN1CCOCC1)CCCC3` it was 15.46%; in that of `O=C(c1ccco1)N1CC(S(=O)(=O)c2ccc(Cl)cc2)C1`, -88.3%; in that of `Cc1ccccc1-n1cc(-c2ccnc(NC(CO)C(C)C)n2)cn1` (centres undefined), 25.15%. The figure for `COCC1c2c(cnn2C)CCN1Cc1ccco1.O=C(O)C(F)(F)F.O=C(O)C(F)(F)F` (centres undefined) is -7.218%; for `COc1ccc(-n2ccc(C(=O)NCCN3CCCCC3C)n2)cc1` (centres undefined) it is -78.7%.

`Cc1ccc(C(CNCc2ccncc2)N2CCOCC2)s1` (centres undefined): the “Percent Effect” value is recorded as -46.8%. The figure for `CCOc1cccc(COC(=O)c2cc(C)on2)n1` is -20.94%; for `CCc1nccn1-c1cccc(C2CCCN(C3CCCCC3)C2)n1` (centres undefined) it is 50.94%. In the case of `Cc1ccc(S(=O)(=O)N2CCN(Cc3ccncc3)CC2)c(Cl)c1` it was 0.628%. Take `CS(=O)(=O)c1ccc(CN2CCCCC2c2cccc(F)c2)cc1` (centres undefined): the “Percent Effect” value is on record as -43.63%. The figure for `O=C(O)C(F)(F)F.O=C(c1ccccc1F)N1CCC2(CC1)CC(N1CCCC1)CO2` (centres undefined) is -57.39%. `CC(C)[C@H](NC(=O)Cn1nc2c(cc1=O)CCCC2)C(=O)O`: the “Percent Effect” value is -82.81%. In the case of `COC(=O)C1CN(Cc2nc(-c3ccccc3)cs2)C[C@@H](C)O1` (some centres undefined) it was -63.3%. In the case of `Cc1ccccc1N1CC2(CCN(S(=O)(=O)C3CC3)C2)CC1=O` (centres undefined) it was -190.8%; in that of `CNS(=O)(=O)CCCN1CCCCCC1c1ccc(C)o1` (centres undefined), 7.133%; in that of `C1CCC(c2nc3c(c(N4CC(N5CCOCC5)C4)n2)CCNCC3)C1`, -121.5%.

As for `CS(=O)(=O)c1ccc(CNC(=O)NCc2cc[nH]n2)cc1`, the “Percent Effect” value was -45.13%. In the case of `O=C1NCC2(CCCN(C(=O)c3c[nH]nc3C3CCCCC3)C2)O1` (centres undefined) it was -117.3%; in that of `Cl.Clc1ccc(-c2ccc(C3CNCCO3)nc2)cc1` (centres undefined), 85.23%; in that of `COc1ccccc1N1CCC(CNCc2cccc(OC)c2OC)C1` (centres undefined), 55.95%.

Regarding `Cn1cc(-c2nc(CN3CCc4c(ncn4C4CC4)C3)cs2)cn1`, the “Percent Effect” value is given as -33.38%. With `CC(NCc1cnc(C2CCC2)s1)c1ccccc1-n1cccn1` (centres undefined), the “Percent Effect” value is -47.47%. For `Cc1ncc(CNC(C)(C)CO)c2cc(C(=O)c3ccc(Br)cc3)oc12`, the “Percent Effect” value was determined as 36.54%. Turning to `O=C(O)Cn1nc(C2CC2)c2c(-c3ccco3)ccnc21`, the “Percent Effect” value is on record as -116%. Consider `CCSc1nnc(CCNC(=O)OC(C)(C)C)o1`, for which the “Percent Effect” value is -74.82%.

Consider `C[C@@H](O)CNc1c(NCc2ccco2)c(=O)c1=O`, for which the “Percent Effect” value worked out at -66.82%. The figure for `C=Cc1cccc(CN2C[C@@H](CN(C)CC)[C@@H](CO)C2)c1` is 87.24%. On to `Cl.Cl.OC(CN1CCN(Cc2ccc(F)c(F)c2)CC1)C1CC1` (centres undefined), for which the “Percent Effect” value was -18%.

For `O=C(CCn1ccccc1=O)N1CCCC(COc2ccc(F)cc2)C1` (centres undefined), the “Percent Effect” value is -62.32%. In the case of `O=C(C1CCC1)N1CCC(C2CCN(Cc3ccc(Cl)cc3)C2)CC1` (centres undefined) it was 64.14%; in that of `COc1nccnc1-c1cc(NC2CCNCC2)nc2[nH]ccc12`, -131.1%.

`COc1ccccc1C1CC(=O)Nc2c1c(=O)[nH]n2C(C)C` (centres undefined): the “Percent Effect” value is on record as -127.8%.

For `Cc1ccc(CNC(c2ccc(F)cc2)c2nccn2C)o1` (centres undefined), the “Percent Effect” value was -33.59%. Turning to `CCn1cc(CN2CCN(C(=O)c3cc(C)c(C)s3)CC2)c(C)n1`, the “Percent Effect” value is -80.19%.

For `Cc1nc2c(N3CCN(Cc4ccccc4)CC3)nc(N)nc2n1C`, the “Percent Effect” value is -81.58%. Regarding `COc1ccc2c(ccn2CCC(=O)/N=c2\[nH]nc(C3CCCO3)s2)c1` (centres undefined), the “Percent Effect” value is -157%. As for `Cc1sc(CS(C)(=O)=O)nc1-c1ccc(Cl)cc1`, the “Percent Effect” value is on record as -81.11%. The figure for `O=C(NCc1ccco1)[C@@H]1CC[C@@H]2[C@@H](CCN2CC2CC2)O1.O=C(O)C(F)(F)F` is 7.283%. The figure for `Cc1c(CN2CC[C@@H](N3CCC(O)CC3)[C@H](O)C2)[nH]c2ccc(Cl)cc12` is 53.46%. With `c1cnc(N2CCCC(c3cncc(-n4ccnc4)n3)C2)nc1` (centres undefined), the “Percent Effect” value is listed as -26.3%.

`COc1ccc(C)cc1CN1CCN(Cc2nccn2C)CC1`: the “Percent Effect” value is reported as -87.98%. The figure for `CN(Cc1cnn(C)c1)C(=O)C1CCCN1Cc1ccccn1` (centres undefined) is -66.14%. As for `O=C(O)C(F)(F)F.c1cnc(N2CCCC3(COCCN(CC4CC4)C3)C2)nc1` (centres undefined), the “Percent Effect” value was 37.44%. In the case of `O=c1[nH]c(NC2CCCC2)nc2nccc(-c3ccsc3)c12` it was 67.56%. The figure for `O=c1[nH][nH]cc1-c1ccnc(NCCc2ccc(F)cc2)n1` is -53.75%; for `CCOC(C)C(=O)Nc1ccnn1-c1ccccc1C` (centres undefined) it is -113.5%; for `COc1cc(N2C[C@H]3CCC[C@@H](CN(C)C4CC4)[C@H]3C2)ncn1.O=C(O)C(F)(F)F` it is -80.87%. The figure for `CN(C)[C@@H]1CCN(S(=O)(=O)c2cn(C)cn2)[C@H]1Cc1cccnc1.O=C(O)C(F)(F)F.O=C(O)C(F)(F)F.O=C(O)C(F)(F)F` is -62.43%; for `CC(C)CN(Cc1ccccn1)Cc1ccccc1C(=O)O` it is -129.3%; for `CCS(=O)(=O)N1CCc2c(CN3CCOCC3)cncc2C1.Cl.Cl` it is -14.39%.

In the case of `Cc1nc(C)n(CC2CCCN2Cc2ncc(C(C)(C)C)o2)n1` (centres undefined), the “Percent Effect” value came out at 60.71%. The figure for `O=C(O)C(F)(F)F.O=C(O)C(F)(F)F.c1coc(CN2CCCn3c(CN4CCOCC4)nnc3C2)c1` is -56.94%.
